# Source: PubChem (several laboratories)
# Most compounds without a hit are left out; they make up all but 27% or so of the library.
# CYP2C9 inh: human CYP2C9 inhibition. P11712. CYP2C9 Supersomes, luciferin-H conversion, luminescence. inhibition, % at 5 µM. actives 20% (n = 96,000). AID 777;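 active = blocking of liver enzyme CYP2C9 beyond about 50% at 5 µM, limit read from the data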
# Pyk2 oligo antag: blocks oligomerization of human Pyk2 in cells. Q14289. Q293 cells, Pyk2 FERM NanoBiT luminescence; active compounds read low. z-score (the deposit names both 25 µM and 10 µM). actives 0.83% (n = 99,000);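 active = Z-score of -3 or lower, scaled per plate to the spread of control and sample wells; inactive = z-score above -3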;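 also: negative z-score means lost luminescence so less FERM oligomerization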
# CYP2C9 activ: CYP2C9 (human) activation; activation factor at 5 µM; P11712; actives 1.4% (n = 96,000); AID 1024; recombinant CYP2C9, luciferin-H conversion, luminescence; active compounds read high; factor 1 = untreated enzyme, 0 = blocked;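 active = activation factor of 2 or more for CYP2C9 at a 5 µM dose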;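 also: 0 = sulfaphenazole-blocked wells and 1 = vehicle-only wells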
# CYP2C19 activ: increases human CYP2C19 enzyme activity | P33261 | recombinant CYP2C19, luciferin-H EGE luminescence; active compounds read high; 0 = fully inhibited enzyme, 1 = untreated enzyme | activation factor at 5 µM | 96,000 tested, under 10 active | AID 1025;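 active = activation factor of at least 2 at 5 µM in the primary screen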;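 also: 0 = wells with 2.5 mM tranylcypromine and 1 = vehicle-only wells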
# CYP2C19 inhib: human CYP2C19 inhibition. P33261. CYP2C19 Supersomes, luciferin-H EGE luminescence, 30 min. inhibition, % at 5 µM. actives 21% (n = 96,000);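 active = CYP2C19 inhibition above a set limit at 5 µM in the primary screen, cut at about 50% in these data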;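 also: plate controls were negative control wells for no effect and 2.5 mM tranylcypromine positive control for full effect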
# Cav32 inh: inhibitors of human Cav3.2 T-type calcium channel. Cav3.2-expressing cells, Fluo-4 calcium fluorescence FDSS; active compounds read low. B-score at 10 µM. actives 4% (n = 100,000);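 active = single-dose well whose peak fluorescence ratio is a statistical outlier from its plate by either plate-standardised score or position-corrected B-score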
# * hit, by the source's call; x = no result given.
SMILES,CYP2C9 inh,Pyk2 oligo antag,CYP2C9 activ,CYP2C19 activ,CYP2C19 inhib,Cav32 inh
O=C(COC(=O)CCc1ccccc1)Nc1ncc(Cl)cc1Cl,21,0.61,0.8,0.5,54*,0.038
Cc1ccnc(NS(=O)(=O)c2ccc(NS(=O)(=O)c3ccccc3)cc2)n1,x,0.27,x,x,x,0.16
CCc1nc(N2CCCC2)c(C#N)c2c1CCCC2,-27,0.6,1.3,0.8,24,-1.3
O=S(=O)(N/N=C\C=C\c1ccccc1)c1ccc(Cl)cc1,96*,1.1,0,0.6,36,-2.2
CCOC(=O)c1c(C)[nH]c(NC(=O)N2CCOCC2)c1C,-3,0.12,1,1.1,-10,0.35
O=C(CSc1nccn1-c1ccccc1)Nc1ccc2c(c1)OCO2,74*,-0.83,0.3,0.1,87*,-0.2
O=C(c1csc2c1CCCC2)N1CCCCC1,-38,0.22,1.4,0.5,52*,0.14
Cn1c(C(=O)NCCN2CCCCCC2)cc2c(=O)n(C)c3ccccc3c21,-6,x,1.1,0.9,7,0.45
CCN(CC)S(=O)(=O)c1cccc(-c2nnc(SCC(=O)NC3CCCCCC3)n2N)c1,60*,-0.48,0.4,0.4,57*,-0.87
CCOC(=O)CSc1cc(CS(=O)(=O)c2ccccc2)nc(-c2ccccc2)n1,54*,-0.93,0.5,0.2,81*,-0.087
CC(=O)c1ccccc1Oc1nc(CN2CCOCC2)nc2scc(-c3cccs3)c12,72*,-0.22,0.3,0.1,85*,-2.2
O=C(c1cccn(Cc2ccc(Cl)c(Cl)c2)c1=O)N1CCOCC1,-11,-0.25,1.1,1.1,-10,0.033
Cn1c(NC(=O)Cc2ccc(F)cc2)cc(=O)n(C)c1=O,-14,x,1.1,1.1,-13,-0.63
O=C1c2ccccc2C(Nc2ccccc2)N1c1ccc(Cl)cn1 (centres undefined),-2,x,1,1,3,-0.13
Cc1ccc(NC(=O)c2cccc3c2-c2ccccc2C3=O)cc1C,68*,-0.92,0.3,0.2,84*,-0.76
COc1cc(C2c3c(-c4ccccc4)n[nH]c3C(=O)N2c2ccccc2)ccc1O (centres undefined),92*,-3.1*,0.1,0.2,77*,-1.1
CC(C)(C)n1nnnc1C(c1cccc(C#N)c1)N1CCCc2ccccc21 (centres undefined),94*,-0.65,0.1,0.1,91*,-1.9
CCN(CC)S(=O)(=O)c1ccc(Oc2ccccc2)cc1,66*,-1.6,0.3,0.7,28,-2.3
N#Cc1ccc(Oc2ccc(/C=N/O)cn2)cc1,-11,0.35,1.1,0.7,26,0.35
CC1COc2c(N3CCN(C)CC3)c(F)cc3c(=O)c(C(=O)O)cn1c23 (centres undefined),x,x,x,x,x,-2.1
COCCN1CN(S(=O)(=O)c2ccccc2)c2nc3ccccc3nc21,63*,1.2,0.4,0.2,83*,-0.32
O=C(CN1CCN(c2ccccn2)CC1)Nc1ccc(Oc2ccccc2)cc1,53*,-0.2,0.5,0.8,22,-2.8
Cc1cc(C)nc(Sc2c(C)nn(-c3ccccc3)c2C)n1,25,-0.78,0.8,0.1,91*,1.2
COc1ccc(NC(=O)CCNC(C)=O)cc1NS(=O)(=O)c1ccc(F)cc1,29,0.91,0.7,0.5,52*,0.065
Cc1ccc(C(=O)NC2CCCCCC2)cc1N1CCCC1=O,-16,0.34,1.2,1.2,-16,0.49
SMILES,CYP2C9 inh,Pyk2 oligo antag,CYP2C9 activ,CYP2C19 activ,CYP2C19 inhib,Cav32 inh
COC(=O)[C@H](CCSC)NC(=O)Nc1ccc(C)cc1C,24,-0.41,0.8,0.5,52*,0.021
[O-]C1=N/[N+](=C/c2ccccc2Cl)CC1,-34,-0.42,1.3,1.2,-19,0.16
Cc1ccc(C(=O)NCCc2csc(C)n2)cc1,53*,x,0.5,0.9,13,0.32
COc1ccc(Cl)cc1NC(=O)Cn1c(=O)n2nc(C)nc2c2ccccc21,34,x,0.7,0.4,59*,-0.29
CCc1c(C(=O)NCc2ccccc2Cl)[nH]c(C)c1C(C)=O,66*,0.43,0.3,0.4,61*,0.034
COc1ccc(C(=O)NCC(=O)Nc2ccc(F)cc2)cc1OC,40,0.89,0.6,1.1,-9,0.071
COC(=O)c1ccc(CSc2nc(-c3ccccc3)cs2)o1,56*,-0.16,0.4,0.8,25,-2.9
CCCCCOc1ccc(NS(C)(=O)=O)cc1,26,-0.09,0.7,0.9,10,x
